Rv3671c inh: Rv3671c serine protease inhibitors, primary screen, biochemical, fluorescence polarization, M. tuberculosis H37Rv; P9WHR9; inhibition, % at 5.96 µM; actives 0.048% (n = 320,000); AID 2606, 2010; in the data active = inhibition above about 38%;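 also: extracellular domain of Rv3671c used as enzyme; 0% = enzyme with DMSO and 100% = no enzyme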
Mtb UGM inh: M. tuberculosis UGM enzyme inhibitors, primary screen, biochemical, fluorescence polarization, single point | actives 0.06% (n = 320,000) | AID 504406, 2011 | inhibition, % at 10 µM | purified UGM, fluorescence polarization probe displacement | UDP-galactopyranose mutase (Mycobacterium tuberculosis (strain ATCC 25618 / H37Rv)), …; in the data active = inhibition above about 10%, passing the limit was not always enough
BH1578 lux ind: inducers of Vibrio cholerae quorum light production without autoinducers, primary screen, BH1578 luxS cqsA deficient, single point; actives 0.16% (n = 350,000); V. cholerae BH1578 lux reporter, luminescence, 6 h; activation, % at 18.7 µM; AID 588436, 2011; in the data active = activation mostly above about 9.7%, no sharp cut-off
FBA Mtb inh: Mtb FBA enzyme inhibitors, primary screen, biochemical, fluorescence, strain H37Rv; actives 2.3% (n = 360,000); purified M. tuberculosis FBA, fluorescence read-out; inhibition, % at 1 µM; Fructose-bisphosphate aldolase (Mycobacterium tuberculosis (strain ATCC 25618 / H37Rv)), …; AID 588726, 2011;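 also: 0% = vehicle and 100% = reference inhibitor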
Target sequence (P9WQA3 whole entry, looked up): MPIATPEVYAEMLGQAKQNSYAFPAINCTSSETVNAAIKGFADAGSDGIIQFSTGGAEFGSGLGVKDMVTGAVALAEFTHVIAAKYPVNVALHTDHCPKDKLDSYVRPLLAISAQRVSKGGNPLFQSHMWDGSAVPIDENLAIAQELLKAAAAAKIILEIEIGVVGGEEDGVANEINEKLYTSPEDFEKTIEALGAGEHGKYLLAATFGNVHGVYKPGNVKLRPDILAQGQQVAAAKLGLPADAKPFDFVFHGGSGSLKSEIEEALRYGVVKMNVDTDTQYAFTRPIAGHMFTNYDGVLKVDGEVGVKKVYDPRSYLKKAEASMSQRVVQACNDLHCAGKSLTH
GDH-TPI counter-1: GDH-TPI coupling enzyme inhibitors, primary screen, artefact control for M. tuberculosis FBA inhibitor project, biochemical, absorbance, full deck. GDH-TPI coupled enzyme counterscreen, NADH absorbance. inhibition, % at 4.8 µM. actives 1.2% (n = 360,000). AID 588335, 2011; in the data active = inhibition above about 30%;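 also: 0% = DMSO wells and 100% = wells lacking the enzyme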
RecA splice inh: Mtb RecA intein splicing inhibitors, primary screen, biochemical, fluorescence, HTS | cell-free RecA intein splicing | inhibition, % (concentration not given with the values) | actives 0.75% (n = 290,000) | AID 2221, 2009; in the data active = inhibition above about 30%;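 also: 0% = vehicle wells and 100% = reference inhibitor control wells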
Mtb FBA confirm: M. tuberculosis aldolase blockers, biochemical, fluorescence, strain H37Rv, confirmation; shares compounds with FBA Mtb inh; purified M. tuberculosis FBA, fluorescence read-out; inhibition, % at 1 µM; actives 78% (n = 5,600); AID 651616, 2012;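 also: 0% = vehicle wells and 100% = reference inhibitor wells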
GDH-TPI counter-2: GDH-TPI coupling enzyme inhibitors, artefact control for M. tuberculosis FBA inhibitor project, biochemical, fluorescence, high throughput. shares compounds with FBA Mtb inh. GDH-TPI coupled enzyme counterscreen. inhibition, % at 1 µM. actives 81% (n = 5,600). AID 652141, 2013; in the data active = inhibition above about 10%
GDH-TPI dose: GDH-TPI coupling enzyme inhibitors, dose response, artefact control for M. tuberculosis FBA inhibitor project, biochemical, fluorescence, IC50; shares compounds with FBA Mtb inh; actives 79% (n = 170); GDH-TPI coupled enzyme assay, artifact counterscreen; IC50, µM; call rule not given here
* = called active by the depositor; i = inactive; x = no result shown; + = active, no number. Compounds with a hit are over-represented: about 4.1% of the library has one in this group of screens. Rule as the data show it, unless noted: active = inhibition above about 27%; inactive = the rest.

SMILES	Rv3671c inh	Mtb UGM inh	BH1578 lux ind	FBA Mtb inh	GDH-TPI counter-1	RecA splice inh	Mtb FBA confirm	GDH-TPI counter-2	others
COC(=O)Cn1cnc2scc(-c3ccc(C)cc3)c2c1=O	-7	2	-1	3	-7	-1	x	x
COc1ccccc1CCNC(=O)C(=O)c1cn(CC(=O)N2CCOCC2)c2ccccc12	-7	3	0	80*	3	-1	104*	85*
CCC(CO)Nc1ncnc2c1cnn2-c1ccc(Cl)cc1 (stereo unspecified)	-11	-1	0	11	2	1	x	x
O=C(COc1ccc2c(-c3ccccc3)cc(=O)oc2c1)NCC(O)c1ccccc1 (stereo unspecified)	-6	0	0	0	5	-1	x	x
CCOc1ccc(S(=O)(=O)N2CCN(Cc3ccc4c(c3)OCO4)CC2)cc1C	-4	0	0	0	-7	8	x	x
O=[N+]([O-])c1ccc(-c2cn3ccccc3n2)cc1	-6	1	-1	-1	18	5	x	x
COc1ccccc1CCC(=O)NNC(=O)Cn1nc(C)cc1C	x	x	-1	3	8	x	x	x
Cc1c(C(=O)Nc2nccs2)sc2nc(-c3cccs3)cc(C(F)(F)F)c12	-17	0	-1	10	14	-6	x	x
CCN(CC)CCCN(Cc1cc2cc3c(cc2[nH]c1=O)OCO3)C(=S)NCCOC	-2	1	i	52*	34*	-1	2	1
CN(C)C(=O)COc1ccc2c3c(c(=O)oc2c1)CCCC3	2	1	0	61*	15	0	107*	84*
CC(C)NC(=O)C1Cc2c(-c3ccc(Cl)cc3)ccnc2O1 (stereo unspecified)	x	x	i	0	1	x	x	x
COC(=O)C1=CN(C)C=C(C(=O)OC)C1c1ccsc1	x	x	17*	70*	3	-92	116*	118*
Cc1nc2ccccn2c1C(=O)NCc1cccnc1	8	0	-4	0	-4	0	x	x
CCCCNC(=S)N(CCN(CC)CC)Cc1cc2cc3c(cc2[nH]c1=O)OCO3	-6	-1	0	32*	33*	-1	16	4	GDH-TPI dose=4.9*
COc1ccc2oc(C(=O)Nc3nc(-c4ccccn4)cs3)c(C)c2c1	-14	0	-2	10	-2	-1	x	x
CCCc1cc(NC(=O)COC(=O)c2nccnc2N)n(-c2ccccc2)n1	7	-2	-1	85*	16	x	51*	45*
CCCCn1nc2cc(C(=O)N(CC)c3ccc(OC)cc3)ccc2c1OCC	3	1	-11	28*	3	-2	112*	87*
C[C@@H]1CN([C@H](C)CO)C(=O)CCCn2cc(nn2)CO[C@H]1CN(C)C(=O)Nc1ccc2c(c1)OCO2	x	x	0	-3	-2	x	x	x
CN[C@@H](CO)C(=O)NC[C@H]1O[C@@H](n2cc(C)c(=O)[nH]c2=O)C[C@@H]1O	x	x	0	0	8	x	x	x
COC(=O)[C@H](Cc1ccccc1)NC(=O)NC(C)CCc1ccccc1 (stereo partly specified)	-9	2	i	77*	3	2	+	+
CCOC(=O)N(C)c1c(CC)nc2c(OCc3ccc(C(F)(F)F)cc3)cccn12	x	x	i	-1	6	x	x	x
O=C(Nc1ccc2c(c1)CCCN2C(=O)c1cccs1)c1c(F)cccc1F	8	1	i	1	6	2	x	x
O=C(NCC1CCCO1)c1cc2c(=O)[nH]c3ccccc3c2s1 (stereo unspecified)	-2	-4	-1	35*	-2	-4	53*	55*
CCOc1ccc(NC(=O)CSc2nc3cc(C(=O)NCC4CCCO4)ccc3c(=O)n2CC2CCCO2)cc1 (stereo unspecified)	x	x	-1	3	5	x	x	x
CCC(CO)Nc1ncnc2c1cnn2-c1ccc(OC)cc1 (stereo unspecified)	7	1	0	30*	-3	0	63*	52*
SMILES	Rv3671c inh	Mtb UGM inh	BH1578 lux ind	FBA Mtb inh	GDH-TPI counter-1	RecA splice inh	Mtb FBA confirm	GDH-TPI counter-2	others
O=C(CSc1nnc(CNC(=O)c2c(F)cccc2F)o1)NCc1ccccc1Cl	1	0	0	4	7	1	x	x
C[C@@]12CC[C@H]3OC(=O)C=C3C1CC[C@@]13CC(CCC12)[C@](CO)(O[C@H]1O[C@H](CO)[C@@H](O)[C@H](O)[C@H]1O)C3 (stereo partly specified)	8	5	-1	10	7	0	x	x
CCCn1nnc(NC(=S)NC(=O)c2ccccc2OC)n1	-9	0	i	2	-11	x	x	x
NS(=O)(=O)c1ccc(CNC(=O)c2cc(-c3cccs3)nc3ccccc23)cc1	-11	-2	i	80*	12	2	1	2
O=C1c2cc([N+](=O)[O-])ccc2-c2cc(Br)c(N=C(NO)C(F)(F)F)cc21	x	x	1	-6	15	x	x	x
COc1ccc(CCNC(=O)c2cc3c(=O)n4cccc(C)c4nc3n(CCCN3CCOCC3)c2=N)cc1	-2	-1	7	18	-6	-3	x	x
CC[C@@H](C)[C@H](NC(=O)CNC(=O)Cc1c(C)c2c(cc(C)c3c(C)coc32)oc1=O)C(=O)O	-5	-2	i	82*	12	-3	50*	35*
CCCNC(=O)c1ccc(-c2nc3ccccc3s2)s1	-20	2	0	48*	32*	-6	100*	66*
Cc1ccc(CS(=O)(=O)Cc2ccc(C(=O)NCCCN3CC(C)CC(C)C3)o2)cc1 (stereo unspecified)	-1	3	i	4	10	-3	x	x
CC1(CCc2ccc3c(c2)OCO3)NC(=O)c2ccccc2N1 (stereo unspecified)	7	2	i	50*	-4	-7	150*	114*
O=C(Cn1c2ccc(F)cc2c2nc3n(c(=O)c21)CCS3)NCC1CCCO1 (stereo unspecified)	-19	0	0	30*	9	0	62*	55*
CC(=O)N(CCc1ccccc1C)Cc1cc2cc3c(cc2[nH]c1=O)OCO3	0	-4	6	39*	11	-2	187*	170*
O=[N+]([O-])c1ccc2[nH]c(=S)sc2c1	x	x	x	-3	7	x	x	x

High-throughput results as filed in PubChem.
